Source: PubChem
Wnt bcat act: Wnt/beta-catenin pathway activators, primary screen, cell-based, plate reader, single point | Wnt/beta-catenin reporter cell assay, activator | actives 1.2% (n = 300,000) | activation, % at 9.35 µM; in the data active means activation above about 30%, passing the limit was not always enough; inconclusive means no clear call, values can overlap the other calls
PAX8 reporter: inhibitors of PAX8-driven TPO luciferase reporter, primary screen, RMG-I cells, single concentration | SteadyGlo, 24 h | actives 1.2% (n = 360,000) | inhibition, % at 12.6 µM;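 active means mean replicate inhibition at least 60% with every replicate also reaching 60%; inconclusive means only one of the two criteria is met; inactive means mean below 60% and not all replicates reaching 60%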;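 further: luciferase light reporting Pax8 driven TPO promoter activity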
EWS-Fli inh: EWS/Fli-driven NR0B1 reporter inhibitors, primary screen, A673 cells, NR0B1 luciferase, luminescence, MLPCN library | inhibition, % at 12.6 µM | actives 0.67% (n = 350,000) | viability-normalised;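 active means mean inhibition of at least 50% after viability correction, with every replicate also passing that limit; inconclusive means mean reaches 50% but only one of two replicates passes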;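 further: firefly luciferase signal divided by Alamar Blue viability fluorescence both relative to DMSO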
MITF TRPM1 HTS: activators of MITF-driven TRPM1 promoter reporter, primary screen, cell-based, SK-MEL-5, luciferase, single point; SK-MEL-5 TRPM1-promoter luciferase, 24 h; % of positive control, neutral wells = 0; activation, % at 12.5 µM; actives 0.75% (n = 300,000);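 active means mean activation of at least 80% with every replicate also reaching 80%; inconclusive means mean reaches 80% but some replicate falls short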
MITF TRPM1 inh: inhibitors of MITF-dependent TRPM1 promoter reporter, primary screen, cell-based, SK-MEL-5, single point, luciferase | SK-MEL-5 TRPM1 promoter luciferase, 24 h | inhibition, % at 12.5 µM | actives 0.83% (n = 330,000);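 active means mean inhibition across replicates of 60% or more, whatever share of single replicates reaches that level; inconclusive means some that reach 60%, reason not given; inactive means mean inhibition across replicates below 60%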
esBAF inh: Bmi1 luciferase reporter increase in mESCs, primary screen, esBAF inhibitor project, mouse ES cells, Bmi1 luciferase knock-in, single point; 24 h; 100% = twice the neutral-well signal; reporter increase, % at 12.5 µM; actives 2% (n = 350,000); in the data active means activation above about 40%; inconclusive means no clear call, values can overlap the other calls;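 further: a rise in the Bmi1 reporter signal indicates esBAF inhibition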
Of the large screens only hits and unclear results are named; the others gave an inactive call. Sampled rows, rich in hits. Any-hit rate of the full collection: about 4%.

CC(C)c1cn(CC[C@@H]2CC[C@@H](NC(=O)c3cccc(F)c3)[C@H](CO)O2)nn1	none (no result: Wnt bcat act, MITF TRPM1 HTS, MITF TRPM1 inh)
COc1ccc(S(=O)(=O)N2c3ccccc3OCC2C(C)(C)C)cc1 (centres undefined)	EWS-Fli inh 58 (no result: esBAF inh)
CN(C)c1nc(-c2ccccn2)nnc1-c1ccccc1	MITF TRPM1 inh 78 (no result: EWS-Fli inh, esBAF inh)
C[C@@H]1CCCCO[C@H](CN(C)C(=O)Nc2ccc(C(F)(F)F)cc2)[C@H](C)CN([C@@H](C)CO)C(=O)c2cc(NC(=O)Nc3ccc(C(F)(F)F)cc3)ccc2O1	none (no result: Wnt bcat act, MITF TRPM1 HTS, MITF TRPM1 inh)
O=C(CCSc1ccc(Cl)cc1)N1CCCCCC1	esBAF inh 86.0 (no result: Wnt bcat act, PAX8 reporter, EWS-Fli inh)
O=C(C[C@H]1C=C[C@H](NC(=O)Nc2ccccc2)[C@H](CO)O1)NCc1cccc(F)c1	none (no result: Wnt bcat act, MITF TRPM1 HTS, MITF TRPM1 inh)
COc1cccc(CNC(=O)CCC2CCCN(C(=O)c3cc4ccccc4o3)C2)c1 (centres undefined)	MITF TRPM1 HTS 83.9, esBAF inh 61.5
CN1CCN(C(=O)c2cc(COc3c(F)cccc3F)on2)CC1c1ccccc1 (centres undefined)	none
Cc1ccc2c(C)c(C(=O)N3CCN(Cc4ccc5c(c4)OCO5)CC3)oc2c1C	esBAF inh 78.8
CCc1ccc(Nc2nc(C)cc(C)n2)cc1	esBAF inh 48.6 (no result: MITF TRPM1 HTS)
Cc1c(C(=O)Nc2cccc(F)c2)cnn1-c1ccccc1	MITF TRPM1 HTS 109
C[C@@H]1CN([C@@H](C)CO)C(=O)c2cc(C3=CCCC3)cnc2O[C@@H]1CN(C)Cc1ccc(C(=O)O)cc1	none (no result: Wnt bcat act, MITF TRPM1 HTS, MITF TRPM1 inh)
O=C(Cc1ccc(Br)cc1)Nc1nc2ccccc2[nH]1	none
O=C1C=CC(=O)c2c(O)c(N3CCN(CCO)CC3)c(Cl)c(O)c21	MITF TRPM1 inh 99
COc1ccc(NC(=O)c2cc(F)c(F)cc2Cl)cc1Cl	esBAF inh 52.2
C[C@@H]1CN([C@@H](C)CO)C(=O)c2cc(NC(=O)CCCN(C)C)ccc2O[C@@H]1CN(C)C(=O)Nc1ccc2c(c1)OCO2	none (no result: Wnt bcat act, PAX8 reporter, MITF TRPM1 HTS, MITF TRPM1 inh, esBAF inh)
CO[C@H]1CN(C)C(=O)c2ccc(NC(C)=O)cc2OC[C@@H](C)N(C(=O)C2CC2)C[C@H]1C	none (no result: Wnt bcat act, MITF TRPM1 HTS, MITF TRPM1 inh)
COc1ccc(S(=O)(=O)N/N=C\c2ccc3c(c2)OCO3)c(OC)c1	none (no result: EWS-Fli inh, esBAF inh)
Clc1ccc(-n2ncc3c(NCc4cccnc4)ncnc32)cc1Cl	esBAF inh 65.1 (no result: EWS-Fli inh)
Fc1ccc(-c2csc(N3CCSCC3)n2)cc1	esBAF inh 46.3
OC[C@H]1[C@@H](c2ccc(C3=CCCC3)cc2)[C@H]2CN(CCC(F)(F)F)CCCCN21	none (no result: Wnt bcat act, MITF TRPM1 HTS, MITF TRPM1 inh, esBAF inh)
CCCC#Cc1ccc2c(c1)O[C@H](CN(C)Cc1ccccc1)[C@H](C)CN([C@H](C)CO)S2(=O)=O	none (no result: Wnt bcat act, MITF TRPM1 HTS, MITF TRPM1 inh)
O=C(c1cc2ccccc2oc1=O)N(Cc1ccc(F)cc1)C1CCS(=O)(=O)C1 (centres undefined)	esBAF inh inconclusive (no result: MITF TRPM1 HTS)
Cc1ccc(C(=O)OCC(=O)NCC2CCCO2)c(C)c1 (centres undefined)	none (no result: esBAF inh)
COc1ccc(CCNC(=O)C(=O)c2c[nH]c3ccccc23)cc1OC	none (no result: MITF TRPM1 HTS)
COc1ccc(-c2nc3c4ccccc4[nH]c(=O)n3n2)cc1	Wnt bcat act 59, esBAF inh 46 (no result: EWS-Fli inh, MITF TRPM1 HTS)
O=c1[nH]c2ccccc2nc1Cc1ccccc1	none (no result: PAX8 reporter, EWS-Fli inh)
C[C@@H]1CN([C@@H](C)CO)C(=O)c2cc(NC(=O)Nc3cccc4ccccc34)ccc2O[C@@H](C)CCCCO[C@@H]1CN(C)CC1CCCCC1	EWS-Fli inh 82 (no result: Wnt bcat act, MITF TRPM1 HTS, MITF TRPM1 inh)
CN(C)c1ccc(N=c2sc3ccccc3n2C)cc1	Wnt bcat act 51, esBAF inh 82 (no result: PAX8 reporter, EWS-Fli inh)
C[C@@H]1CN([C@H](C)CO)C(=O)c2cc(NC(=O)NC3CCCCC3)ccc2O[C@@H](C)CCCCO[C@@H]1CN(C)Cc1ccc(Cl)c(Cl)c1	PAX8 reporter 70.9 (no result: Wnt bcat act, MITF TRPM1 HTS, MITF TRPM1 inh)
C[C@@H]1CCCCO[C@@H](CN(C)CC2CCCCC2)[C@H](C)CN([C@H](C)CO)C(=O)c2cc(NC(=O)Nc3cccc4ccccc34)ccc2O1	EWS-Fli inh 90 (no result: Wnt bcat act, MITF TRPM1 HTS, MITF TRPM1 inh)
COc1ccccc1-c1cc(C(=O)NCCN2CCOCC2)no1	none (no result: PAX8 reporter, EWS-Fli inh)
CCCNC(=O)C[C@@H]1CC[C@@H]2[C@H](COC[C@H](O)CN2Cc2ccc(Cl)c(Cl)c2)O1	none (no result: Wnt bcat act, MITF TRPM1 HTS, MITF TRPM1 inh)
Cc1ccc(NC(=O)CN(C)CC(=O)NC2CCCc3ccccc32)cc1 (centres undefined)	Wnt bcat act 40
CCN(c1ccccc1)S(=O)(=O)c1ccc(NC(=O)c2nc(S(C)(=O)=O)ncc2Cl)cc1	MITF TRPM1 inh 100 (no result: Wnt bcat act, PAX8 reporter, EWS-Fli inh)
CCC(=O)N1[C@@H]2Cn3c(ccc(-c4ccccc4F)c3=O)[C@H]1[C@@H](C(=O)NC1CCC1)[C@@H]2CO	none (no result: Wnt bcat act, PAX8 reporter, MITF TRPM1 HTS, MITF TRPM1 inh)
C[C@@H]1CN([C@H](C)CO)C(=O)c2cc(NC(=O)CCC(F)(F)F)ccc2O[C@@H](C)CCCCO[C@@H]1CN(C)Cc1ccc(C(F)(F)F)cc1	PAX8 reporter 83 (no result: Wnt bcat act, MITF TRPM1 HTS, MITF TRPM1 inh)
Oc1ccc(C[C@H]2CN([C@@H](Cc3ccccc3)CN3CCC[C@@H]3CN3C(=S)NC[C@@H]3Cc3ccccc3)C(=S)N2CC2CCCCC2)cc1	none (no result: MITF TRPM1 HTS, MITF TRPM1 inh)
CC=Cc1ccc2n(c1=O)C[C@H]1[C@H](CO)[C@@H](C(=O)N3CCc4ccccc4C3)N[C@@H]21 (mixture of isomers)	none (no result: Wnt bcat act, PAX8 reporter, MITF TRPM1 HTS, MITF TRPM1 inh)
O=C(C[C@@H]1C[C@H]2c3cc(NC(=O)CC4CC4)ccc3O[C@H]2[C@H](CO)O1)NCc1cccc(F)c1	none (no result: Wnt bcat act, PAX8 reporter, MITF TRPM1 HTS, MITF TRPM1 inh)
COc1cccc(C#Cc2ccc([C@H]3[C@@H](C#N)N(C(=O)C4CCCC4)[C@@H]3CO)cc2)c1	none (no result: Wnt bcat act, PAX8 reporter, MITF TRPM1 HTS, MITF TRPM1 inh, esBAF inh)
Cc1ccc(S(=O)(=O)N[C@@H]2C=C[C@@H](CC(=O)NC3CCCCC3)O[C@@H]2CO)cc1	none (no result: Wnt bcat act, MITF TRPM1 HTS, MITF TRPM1 inh)
NC(=O)c1ccc(NCCc2cccs2)cc1	none (no result: MITF TRPM1 HTS, MITF TRPM1 inh)
